# Measured values from PubChem BioAssay AID485346 (Sanford-Burnham Center for Chemical Genomics, 2010).
# Hit rate of the full screen: of about 330,000 compounds, about 10,000 (3%) were called active.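 The calls were made as follows: active = inhibition of at least 50% at 8 µM in the primary screen; inactive = the rest.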 What follows is part of a selection rich in actives, with near analogues and random picks from the rest.
# Molecular target: Protein Mdm4 (Homo sapiens) + E3 ubiquitin-protein ligase Mdm2 (Homo sapiens) (UniProt O15151+Q00987)
# Experiment: inhibitors of human Mdm2-MdmX association, primary screen, cell-based, luminescence, split luciferase, SaOS-2, uHTS (AID 485346)
# Conditions: SaOS-2 split-luciferase Mdm2/MdmX complementation, at 8 µM, hits give high values
# Protein Mdm4 (Homo sapiens) + E3 ubiquitin-protein ligase Mdm2 (Homo sapiens), sequence (O15151 whole entry, looked up): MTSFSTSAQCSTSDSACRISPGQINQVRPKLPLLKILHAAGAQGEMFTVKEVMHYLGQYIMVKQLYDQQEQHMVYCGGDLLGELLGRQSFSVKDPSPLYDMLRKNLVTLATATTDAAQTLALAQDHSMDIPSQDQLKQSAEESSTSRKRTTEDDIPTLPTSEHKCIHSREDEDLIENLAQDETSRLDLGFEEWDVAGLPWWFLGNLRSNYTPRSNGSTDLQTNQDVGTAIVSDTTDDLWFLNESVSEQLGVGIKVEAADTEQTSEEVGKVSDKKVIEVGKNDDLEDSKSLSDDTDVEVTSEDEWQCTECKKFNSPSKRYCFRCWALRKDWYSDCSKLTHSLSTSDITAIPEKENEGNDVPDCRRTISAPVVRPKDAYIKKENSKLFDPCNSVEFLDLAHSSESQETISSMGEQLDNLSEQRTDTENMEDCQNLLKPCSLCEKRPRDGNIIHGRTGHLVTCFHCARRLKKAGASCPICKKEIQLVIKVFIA
# Protein Mdm4 (Homo sapiens) + E3 ubiquitin-protein ligase Mdm2 (Homo sapiens), sequence (Q00987 whole entry, looked up): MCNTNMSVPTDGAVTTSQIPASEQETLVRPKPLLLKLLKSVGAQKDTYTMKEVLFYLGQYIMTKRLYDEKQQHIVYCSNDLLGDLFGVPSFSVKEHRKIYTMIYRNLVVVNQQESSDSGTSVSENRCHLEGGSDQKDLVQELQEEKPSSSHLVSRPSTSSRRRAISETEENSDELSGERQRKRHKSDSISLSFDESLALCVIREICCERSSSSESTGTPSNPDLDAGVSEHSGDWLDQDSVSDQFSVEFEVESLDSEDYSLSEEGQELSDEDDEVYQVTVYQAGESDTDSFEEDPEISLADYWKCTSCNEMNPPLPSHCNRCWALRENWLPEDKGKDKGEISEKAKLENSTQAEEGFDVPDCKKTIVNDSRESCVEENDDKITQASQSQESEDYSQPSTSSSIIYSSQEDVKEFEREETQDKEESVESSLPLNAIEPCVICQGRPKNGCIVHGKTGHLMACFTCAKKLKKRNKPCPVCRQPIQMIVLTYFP
row,Compound,inhibition
1,CCCCN1CCNC1=S,27% (inactive)
2,Cc1cc(C(=O)NC2CCCc3c2cnn3-c2cccc(C)c2C)c(C)o1 (stereo not drawn),68% (active)
3,O=C(O)CCCCCNc1ncnc2ccc(Br)cc12,-1.34% (inactive)
4,O=C(NCC1CCCO1)c1cc2c([nH]c3ccccc32)c(-c2ccc(F)cc2)n1 (stereo not drawn),69.3% (active)
5,O=C1CCC/C=C/C[C@@H](CC(=O)N(CCO)Cc2ccccc2)C(=O)NC[C@H](c2ccccc2)O1,-21.8% (inactive)
6,C=CCn1c(SCC(=O)NCC2CCCO2)nc2sc(C)c(C)c2c1=O (stereo not drawn),2.91% (inactive)
7,O=C(CN1CCC(NC(=O)C2CC2)CC1)Nc1ccccc1[N+](=O)[O-],15.4% (inactive)
8,C[C@@H]1CN([C@@H](C)CO)C(=O)c2cccc(NS(=O)(=O)c3ccc(F)cc3)c2O[C@H]1CN(C)C(=O)NC1CCCCC1,-2.62% (inactive)
9,CCC(c1nnnn1Cc1ccco1)N(CCc1ccccc1)Cc1cc2cccc(C)c2[nH]c1=O (stereo not drawn),12.5% (inactive)
10,Cc1ccc(S(=O)(=O)Nc2ccc(F)c(S(=O)(=O)N3CCOCC3)c2)cc1,29.4% (inactive)
11,O=C(CCc1ccccc1)Nc1ccc(NC(=O)C2CCCCC2)nc1,11% (inactive)
12,O=C(NCC1CCCO1)c1ccc2ccccc2n1 (stereo not drawn),-19.2% (inactive)
13,O=c1c(/C=N/O)coc2ccc(Cl)cc12,9.78% (inactive)
14,O=C(N/N=C/c1cc2c(cc1Br)OCO2)C1COc2ccccc2O1 (stereo not drawn),3.36% (inactive)
15,CCOc1ccc(N/C=C/C(=O)c2ccccc2)cc1,-143% (inactive)
16,C=CCN1CC(C)/C(=N\O)CC1C (stereo not drawn),24.4% (inactive)
17,COc1ccc(Cl)cc1NC(=O)NC(C)C(C)(C)C (stereo not drawn),-21.5% (inactive)
18,CCOc1ccc2[nH]c(=O)c(CN(CCCO)S(=O)(=O)c3ccc(F)cc3)cc2c1,-3.41% (inactive)
19,Cc1cc(NC(=O)CSc2nc3cc(Cl)ccc3c(=O)n2Cc2ccco2)no1,40.1% (inactive)
20,C/C(=N\NC(=O)OC(C)(C)C)c1ccc[nH]1,-29.2% (inactive)
21,O=C(N/N=C\c1cc2c(cc1Cl)OCO2)c1ccc(Br)s1,87.3% (active)

row,Compound,inhibition
1,Cc1cc(C)c2nc(N3CCC(C(=O)NCCN4CCOCC4)CC3)sc2c1,16.2% (inactive)
2,CN(C)Cc1c(C(=O)N/N=C/c2ccccc2OCc2ccc(F)cc2)nnn1-c1nonc1N,14.6% (inactive)
3,CC(Nc1nc(N2CCN(CCO)CC2)nc2ccccc12)c1ccccc1 (stereo not drawn),-4.68% (inactive)
4,Cc1nc2ccccc2nc(C)c1=NOCc1ccc(Cl)cc1Cl,22.9% (inactive)
5,Cc1ccc2[nH]c(=O)c(CN(CC3COCCO3)C(=O)Nc3ccccc3C)cc2c1 (stereo not drawn),6.03% (inactive)
6,COc1ccc(/C=C/C(=O)c2ccc(NS(=O)(=O)c3ccc(C)cc3)cc2)cc1O,65.1% (active)
7,Cc1cc(Nc2cc(N3CCN(C)CC3)nc(Sc3ccc(NC(=O)C4CC4)cc3)n2)n[nH]1,88.2% (active)
8,Oc1ccc(/C=N/Nc2nc(-c3ccccc3F)nc3ccccc23)c(O)c1,69% (active)
9,CCOC(=O)Nc1ccc2c(c1)N(C(=O)CCCl)c1ccccc1[S@]2=O,84.3% (active)
10,CN(C)CCCSc1ccccc1NC(=O)/C=C/c1ccccc1,-28.9% (inactive)
11,CCOc1ccc(CNC(=O)C2CCCN(c3nnc(C)c4c(C)n(-c5ccccc5)nc34)C2)cc1 (stereo not drawn),4.48% (inactive)
12,O=C(NN1C(=O)C2C(C1=O)C1C=CC2C12CC2)c1ccccc1Cl (stereo not drawn),4.22% (inactive)
13,NS(=O)(=O)c1cccc(NC(=O)COC(=O)c2cc([N+](=O)[O-])ccc2N2CCCC2)c1,17.6% (inactive)
14,COc1cc(OC)c(/C=N/NC(=O)c2ccc([N+](=O)[O-])cc2)cc1Br,46.6% (inactive)
15,O=C(CN1CCOc2ccccc21)N1CCC(Cc2ccccc2)CC1,25.3% (inactive)
16,COc1cccc(NC(=O)c2cc(S(=O)(=O)N3CCc4ccccc43)cn2C)c1,32% (inactive)
17,Cn1nnnc1-c1cc(Cl)cc(Cl)c1,16.3% (inactive)
18,NC(=O)CC(NC(=O)Cc1ccc(Br)cc1)c1ccc(NC2CC3CCC2C3)c([N+](=O)[O-])c1 (stereo not drawn),9.79% (inactive)
19,CN(c1ccccc1)S(=O)(=O)c1cc(C(=O)OCC(=O)N2CCN(C(=O)c3ccco3)CC2)ccc1Cl,15.6% (inactive)
20,C=C1CCN([C@H](C(=O)NCc2cc(OC)c(OC)c(OC)c2)C(C)C)S(=O)(=O)c2ccccc21,-24.7% (inactive)
21,CSCC[C@H](NC(=O)NCc1cccs1)C(=O)O,3.11% (inactive)

row,Compound,inhibition
1,CCOC(=O)/C=C/C(=O)OCC(=O)NC(c1ccccc1)c1ccccc1,69.4% (active)
2,CCOc1ccc(S(=O)(=O)Nc2ccc(OC)nc2)cc1,-9.26% (inactive)
3,Cc1[nH]n(-c2ccc([N+](=O)[O-])cc2)c(=O)c1C=NCCN1CCN(C(=O)c2ccccc2F)CC1,-5.19% (inactive)
4,Cc1oc2cc([N+](=O)[O-])c(O)c([N+](=O)[O-])c2c1C(=O)c1ccc(Br)cc1,-16.1% (inactive)
5,COc1ccc(/C=C/C(=O)N2CCCC2)cc1OC,5.87% (inactive)
6,CC(OC(=O)CCc1nc(=O)c2ccccc2n1C)C(=O)NCc1ccc2c(c1)OCO2 (stereo not drawn),-11.9% (inactive)
7,CCOc1cc(-c2cc(-c3ccc(NC(C)=O)cc3)nc(N)c2C#N)ccc1O,62.3% (active)
8,O=C(CCc1nnc(Cc2ccc3c(c2)OCO3)o1)NCCc1ccccc1Cl,6% (inactive)
9,CCCCCCc1cc2cc(-c3nnc(-c4ccccc4)o3)c(=O)oc2cc1O,84.7% (active)
10,COn1c(=O)c(=O)n(OC)c2ccccc21,-14.5% (inactive)
11,Nc1nc(CC(=O)CSc2ccc(Cl)cc2)nc(Nc2ccc(F)cc2)n1,81% (active)
12,CC(=O)Oc1c(C(=O)c2nnc(C)o2)c(=O)n(Cc2ccccc2)c2ccccc12,53.7% (active)
13,COc1cccc(CNn2cn[nH]c2=S)c1OCc1ccccc1,24.6% (inactive)
14,COC(=O)c1ccc(C2C3=C(Nc4nnnn42)c2ccccc2OC3)cc1 (stereo not drawn),14.2% (inactive)
15,CCCCCCCCCCOC(=O)Cn1c(COc2ccc(C)cc2)[n+](C)c2ccccc21,91.9% (active)
16,O=C(N/N=C/c1cccnc1)c1ccc(NC(=O)c2ccc(F)cc2)cc1,-2.66% (inactive)
17,COc1ccc(NC(=O)[C@H](NC(=O)[C@@H]2Cc3ccccc3CN2)c2ccccc2)cc1,-1.06% (inactive)
18,Cc1cc2cc3c(cc2nc1SCC(=O)Nc1c(C)cccc1C)CCC3,56.1% (active)
19,CC(C)(C)C(=O)NC(NC(=S)Nc1ccc(S(N)(=O)=O)cc1)C(Cl)(Cl)Cl (stereo not drawn),18.8% (inactive)
20,O=C(CSc1cccc2cccnc12)N/N=C/c1cccnc1,54.3% (active)
21,COc1cc(OC)c2ccc(=O)oc2c1C(CCN1CCN(c2ccccc2)CC1)c1ccc2c(c1)OCO2 (stereo not drawn),42.4% (inactive)
